Activity calls are given as the source filed them. How the calls were made is not given here. Square brackets hold non-standard residues; d marks the D form. Peptide text beside a SMILES is read from it. Dolaproine = CO[C@@H]([C@@H]1CCCN1)[C@@H](C)C(=O)O; Dil = CC[C@H](C)[C@H](NC)[C@@H](CC(=O)O)OC; NMeV = CN[C@H](C(=O)O)C(C)C

The record followed here is PubChem BioAssay AID2202241 (National Center for Advancing Translational Sciences (NCATS), 2025).

The nature of the assay: Identification of antibody-drug conjugate (ADC) payloads which are substrates of ATP-binding cassette drug efflux transporters: cell line panel data. Particulars: 99 cancer cell line panel, CellTiter-Glo viability, 48 h; stronger effect = lower value. An excerpt: Antibody-drug conjugates (ADCs) feature an antibody recognizing a specific protein joined to a potent toxic payload. Numerous antibody-drug conjugates have received FDA approval; however, clinical resistance arises. Resistance mechanisms include decreased expression or mutation of the antibody target, impaired payload release, or increased expression of ATP-binding cassette (ABC) efflux transporters associated with multidrug resistance. We therefore sought to characterize the activity of ADC payloads across a broad set of cancer cell lines. We performed a high-throughput screen with 27 common ADC payloads against a panel of 99 cell lines to assess sensitivity to various payloads. Duocarmycin DM and PNU-159682 were exquisitely toxic across the panel of cancer cell lines of varying origins. These findings highlight the potentially broad applicability of Duocarmycin DM and PNU-159682 as ADC payloads in future ADC development.
Compounds were sourced from Levena Biopharma (San Diego, CA), Selleck Chem (Houston, TX), ChemieTek (Indianapolis, IN), or Microsource Discovery Systems (Gaylordsville, CT). Cell line sources and culture conditions were as follows: CAL-27 (ATCC: CRL-2095) and Hs 766T (ATCC: HTB-134) were grown in DMEM media +10% FBS. RKO (ATCC: CRL-2577), A-427 (ATCC: […]), BT-20 (ATCC: HTB-19), Detroit562 (ATCC: CCL-138), HARA-B (Cytion: 300465), PA-1 (ATCC: CRL-1572), TCCSUP (ATCC: […]), UM-UC-3 (ATCC: CRL-1749), and WI-38 (ATCC: CCL-75) were grown in EMEM media +10% FBS. AGS (ATCC: CRL-1739) was grown in F12K media +10% FBS. JJN-3 (DSMZ: ACC 541) was grown in IMDM media +20% FBS. 769-P (ATCC: CRL-1933), 786-O (ATCC: CRL-1932), A-375 (ATCC: CRL-1619), A-431 (ATCC: CRL-1555), A-549 (ATCC: CCL-185), A2780 (Cytion: 300491), ACHN (ATCC: CRL-1611), BT-474 (ATCC: HTB-20), BT-549 (ATCC: HTB-122), CCRF-CEM (ATCC: CCL-119), Daudi (ATCC: CCL-213), HaCaT (Cytion: 300493), HCC38 (ATCC: CRL-2314), HCC827 (ATCC: CRL-2868), HCT15 (ATCC: CCL-225), HEL 92.1.7 (ATCC: TIB-180), Hs 352.Sk (ATCC: CRL-7250), Hs578T (ATCC: HTB-126), HT-1080 (ATCC: CCL-121), HuCC-T1 (Riken Bioresource Center: RCB1960), HuP-T3 (DSMZ: ACC 259), HuP-T4 (DSMZ: ACC 223), IM-9 (ATCC: CCL-159), JJ012 (Gift: Karina Galoian (University of Miami)), JM-1 (ATCC: CRL-10423), K-562 (ATCC: CCL-243), Kasumi-3 (ATCC: CRL-2725), KMS-12-BM (DSMZ: ACC 551), LOUCY (ATCC: CRL-2629), LoVo (ATCC: CCL-229), MCF-7 (ATCC: HTB-22), MDA-MB-231 (ATCC: HTB-26), MDA-MB-436 (ATCC: HTB-130), MDA-MB-468 (ATCC: HTB-132), MIA PaCa-2 (ATCC: CRL-1420), MM1.R (ATCC: CRL-2975), MM1.S (ATCC: CRL-2974), NALM-6 (ATCC: CRL-3273), NCI-H1299 (ATCC: CRL-5803), NCI-H1355 (ATCC: CRL-5865), NCI-H1395 (ATCC: CRL-5868), NCI-H1437 (ATCC: CRL-5872), NCI-H2122 (ATCC: CRL-5985), NCI-H2170 (ATCC: CRL-5928), NCI-H226 (ATCC: CRL-5826), NCI-H23 (ATCC: CRL-5800), NCI-H322M (NIH: NCI-60), NCI-H460 (ATCC: HTB-177), NCI-H522 (ATCC: CRL-5810), NCI-H929 (ATCC: CRL-3580), NIH 3T3 (ATCC: CRL-1658), OCI-M2 (DSMZ: ACC 619), OPM-2 (DSMZ: ACCC 50), OVCAR-3 (ATCC: HTB-161), OVCAR-4 (Gift: Phil Lorenzi MD Anderson), OVCAR-8 (Gift: Phil Lorenzi MD Anderson), Panc 10.05 (ATCC: CRL-2547), PANC-1 (ATCC: CRL-1469), Pfeiffer (ATCC: CRL-2632), PL45 (ATCC: CRL-2558), PSN1 (ATCC: CRL-3211), Raji (ATCC: CCL-86), RD (Gift: Mari Yohe NCI), RPMI-8226 (ATCC: CRM-CCL-155), RS4;11 (ATCC: CRL-1873), SK-BR-3 (ATCC: HTB-30), SK-MEL-28 (ATCC: HTB-72), SMS-CTR (Gift: Mari Yohe NCI), SNU-16 (ATCC: CRL-5974), SU-DHL-8 (ATCC: CRL-2961), SU.86.86 (ATCC: CRL-1837), SW1990 (ATCC: CRL-2172), SW403 (ATCC: CCL-230), SW480 (ATCC: CCL-228), SW579 (ATCC: HTB-107), T-47D (ATCC: HTB-133), T24 (ATCC: HTB-4), and U-937 (ATCC: CRL-1593.2) were grown in RPMI +10% FBS. U266B1 (ATCC: TIB-196) were grown in RPMI +15% FBS. ME-1 (ATCC: HB-119), MOLM-13 (DSMZ: ACC 554), AMO1 (DSMZ: ACC 538), MOLP-8 (DSMZ: ACC 569), MV4-11 (ATCC: CRL-9591), PL-21 (DSMZ: ACC 536), and L-363 (DSMZ: ACC 49) were grown in RPMI +20% FBS. […]
Regarding `CC[C@H](C)[C@@H]([C@@H](CC(=O)N1CCC[C@H]1[C@H](OC)[C@@H](C)C(=O)N[C@@H](Cc1ccccc1)C(=O)O)OC)N(C)C(=O)[C@@H](NC(=O)[C@@H](NC)C(C)C)C(C)C` (H-[NMeV]V[Dil][Dolaproine]F-OH), the viability AUC was 938 (active).

In the case of `COC(=O)c1cc2c3c(cc(O)c2[nH]1)N(C(=O)c1cc2cc(OC)c(OC)c(OC)c2[nH]1)CC3CCl` (stereo unspecified), the viability AUC is 651 (active). With `COc1cc2cc(c1Cl)N(C)C(=O)C[C@H](O)[C@]1(C)O[C@H]1[C@H](C)C1C[C@@](O)(NC(=O)O1)[C@H](OC)/C=C/C=C(\C)C2` the figure was 1010 (active).

`CC[C@H](C)[C@@H]([C@H](N)CC(=O)N1CCC[C@H]1[C@H](OC)[C@@H](C)C(=O)N[C@@H](Cc1ccccc1)c1nccs1)N(C)C(=O)[C@@H](NC(=O)[C@H](C(C)C)N(C)C)C(C)C`: the viability AUC is 769 (active).

Regarding `CN(C)CCOc1ccc2[nH]c(C(=O)N3C[C@@H](CCl)c4c3cc(O)c3ccccc43)cc2c1`, the viability AUC was 514 (active).

In the case of `COc1ccc(C2=CN3C(=O)c4cc(OC)c(OCCCOc5cc6c(cc5OC)C(=O)N5C=C(c7ccc(N)cc7)C[C@@H]5C=N6)cc4N=C[C@H]3C2)cc1`, the viability AUC was 762 (active). For `CC[C@H](C)[C@@H]([C@H](N)CC(=O)N1CCC[C@H]1[C@H](OC)[C@@H](C)C(=O)N[C@@H](Cc1ccccc1)c1nccs1)N(C)C(=O)[C@@H](NC(=O)[C@@H](NC)C(C)C)C(C)C`, the viability AUC is 738 (active). On to `CC(C)(C)OC(=O)Nc1ccc2[nH]c(C(=O)N3C[C@@H](CCl)c4c3cc(O)c3ccccc43)cc2c1`, for which the viability AUC is 645 (active).

Consider `COc1cccc2c1C(=O)c1c(O)c3c(c(O)c1C2=O)C[C@@](O)(C(=O)CO)C[C@@H]3O[C@H]1C[C@H]2[C@H](O[C@@H]3[C@@H](OC)OCCN32)[C@H](C)O1`, for which the viability AUC is 549 (active). To `CCN(C(C)=O)[C@H]1CO[C@@H](O[C@H]2[C@H](O[C@H]3C#C/C=C\C#C[C@]4(O)CC(=O)C(NC(=O)OC)=C3/C4=C\CSSSC)O[C@H](C)[C@@H](NO[C@H]3C[C@H](O)[C@H](SC(=O)c4c(C)c(I)c(O[C@@H]5O[C@@H](C)[C@H](O)[C@@H](OC)[C@H]5O)c(OC)c4OC)[C@@H](C)O3)[C@@H]2O)C[C@@H]1OC` belongs 700 (active); to `CCN[C@H]1CO[C@@H](O[C@H]2[C@H](O[C@H]3C#C/C=C\C#C[C@]4(O)CC(=O)C(NC(=O)OC)=C3/C4=C\CSSSC)O[C@H](C)[C@@H](NO[C@H]3C[C@H](O)[C@H](SC(=O)c4c(C)c(I)c(O[C@@H]5O[C@@H](C)[C@H](O)[C@@H](OC)[C@H]5O)c(OC)c4OC)[C@@H](C)O3)[C@@H]2O)C[C@@H]1OC`, 635 (active).
